Compound activity (PubChem BioAssay)
Statin myotox sup: suppressors of simvastatin-induced myotoxicity in C2C12 myotubes; ATP luminescence, 48 h; scaled: DMSO 0, geranylgeraniol control 100; rescue of ATP level, % at 7.49 µM; 330,000 compounds, 0.78% hits;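 active = mean ATP rescue above about 67%, or every replicate alone reaching that limit, limit read from the data, passing the limit was not always enough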;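 also: myotubes were challenged with 10 µM simvastatin during compound exposure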
Rce1 inhib: yeast Ras-converting enzyme inhibition; Q03530; yeast membranes, quenched prenylated peptide cleavage fluorescence; calls only; 290,000 compounds, 0.27% hits;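 active = fall in fluorescence gain of 50% or more versus controls, with final raw signal at or below 3038400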;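 also: plate controls were neutral control wells for no effect and wells lacking membranes for full effect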
Target sequence (Q03530 whole entry, looked up): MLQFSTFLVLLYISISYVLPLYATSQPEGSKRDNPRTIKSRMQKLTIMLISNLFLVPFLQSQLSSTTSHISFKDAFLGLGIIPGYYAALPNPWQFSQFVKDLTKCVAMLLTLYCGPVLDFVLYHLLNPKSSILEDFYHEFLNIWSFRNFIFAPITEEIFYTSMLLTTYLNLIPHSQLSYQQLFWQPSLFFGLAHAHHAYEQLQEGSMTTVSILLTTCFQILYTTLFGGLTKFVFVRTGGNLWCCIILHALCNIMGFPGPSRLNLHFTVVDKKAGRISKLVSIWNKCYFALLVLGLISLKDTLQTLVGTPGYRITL
AI-2 QS modul: modulators of Vibrio harveyi AI-2 quorum sensing system; Vibrio harveyi JMH597 AI-2 luminescence/OD600 ratio, 9 h; stronger effect = lower value; strain lacks LuxN and CqsS sensors; 0 = neutral-control median; activity change, % at 7.5 µM; 300,000 compounds, 0.4% hits; AID 2094; in the data active = activity change below about -75%, passing the limit was not always enough;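 also: luminescence divided by OD600 gain over 9 h not by final OD600 alone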
PGC1a acetyl inh: modulators of PGC1a acetylation | 350,000 compounds, 0.17% hits | AID 651687 | inhibition, % at 15.6 µM | U2OS PGC1a acetylation, AlphaScreen anti-acetyl-lysine; with virally co-expressed GCN5 acetyltransferase;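 active = every replicate shows inhibition of at least 40%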;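 also: 0% = neutral control wells and 100% = positive control wells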
HIF act: HIF pathway transcriptional activation | U2OS HRE-luciferase reporter, luminescence; normalized: DMSO 0%, desferrioxamine 100% | 300,000 compounds, 0.32% hits | activation, % at 7.5 µM (by protocol);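 active = mean activation of at least 10% of the iron chelator positive control signal, with at least half of replicates also reaching 10%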
Numbers without * were called inactive; i = inactive; u = inconclusive; x = not tested or not shown; + = active, no number. Compounds with a hit are over-represented: about 1.3% of the library has one in this group of screens.

SMILES	Statin myotox sup	Rce1 inhib	AI-2 QS modul	PGC1a acetyl inh	HIF act
FC(F)(F)c1cnc(N2CCN(C(=S)NCc3ccccc3)CC2)c(Cl)c1	x	i	12.3	x	44.5*
Cc1cccc(Nc2ccccc2C(=O)OCC(=O)N(C)C2CCS(=O)(=O)C2)c1C (configuration not stated)	11.2	+	14.7	-6.2	-0.6
CCc1ccccc1N(CC)C(=O)c1cn(C)c(=O)c2cc(OC)c(OC)cc12	94.9*	i	27.9	-3.3	-34.5
COc1ccc(CC(=O)OCC(=O)Nc2ccc(C(=O)Nc3ccc(OC)cc3)cc2)cc1	x	i	27.0	x	1.3
C/C(=N\OCc1nc2ccccc2c(=O)n1/N=C/c1cc([N+](=O)[O-])ccc1O)c1ccccc1	-1.2	i	-20.2	-6.1	10.2*
COc1ccc(Cn2c(CCC(=O)N3CCN(c4ccccn4)CC3)nc3ncccc3c2=O)cc1	87.6*	x	x	18.7	x
CC(=O)Nc1sc(N/N=C/c2ccccc2)nc1-c1ccc(C)cc1	x	x	27.0	-2.1	1.2
C[C@H](CO)N1C[C@H](C)[C@H](CN(C)Cc2ccc(C(=O)Nc3ccccc3N)cc2)Oc2ccc(NC(=O)Cc3cn(C)c4ccccc34)cc2C1=O	97.5*	x	x	8.2	x
CN1c2ccc(-c3cccc(C#N)c3)cc2[C@@H]2[C@@H](CCN2C(=O)NC2CCCC2)[C@@H]1CO	x	x	x	-10.5	x
O=C(N/N=C\c1c(O)ccc2ccccc12)c1cncc(Br)c1	36.7	i	u	x	26.4*
O=C(COn1nnc2ccc(Cl)cc21)NC12CC3CC(CC(C3)C1)C2	x	i	18.1	84.7*	0.0
COc1ccc(CN2CC(C(=O)NCCCN3CCOCC3)CC2=O)cc1 (configuration not stated)	98.5*	i	52.9	6.5	-0.3
Nc1c(C(=O)NCc2ccccc2)sc2nc(N3CCOCC3)c3c(c12)CCCC3	9.8	+	25.8	-13.4	-0.7
CCC(C)(NC(=O)CNC(C)=O)C(=O)NC1CCCCC1 (configuration not stated)	111.7*	i	35.8	1.2	0.0
O=C1OCCN1S(=O)(=O)Nc1ccccc1	10.5	i	18.6	x	1.8
Cn1c(SCc2nc(-c3ccccc3)no2)nnc1-c1cccs1	-1.7	i	36.2	x	0.3
O=C(Cc1ccc(Br)cc1)Nc1ccc(S(=O)(=O)Nc2ncccn2)cc1	33.1	i	u	-7.5	-3.1
COc1cccc(CC(=O)Nc2ccc(S(=O)(=O)Nc3nccs3)cc2)c1	-1.4	x	x	-0.6	x
O=C(CCN1C(=O)/C(=C\c2cccc(Br)c2)SC1=S)NCCCN1CCOCC1	-6.1	i	16.4	-5.4	0.0
C[C@@H]1CN([C@@H](C)CO)C(=O)c2cc(NC(=O)c3ccncc3)ccc2O[C@@H](C)CCCCO[C@H]1CN(C)Cc1ccc(C(F)(F)F)cc1	115.7*	x	x	x	x
COc1ccc(S(=O)(=O)Nc2ccc3c(c2)C(=O)N([C@H](C)CO)C[C@@H](C)[C@H](CN(C)S(=O)(=O)c2ccc(F)cc2)OCCCC[C@H](C)O3)cc1	158.6*	x	x	-20.7	x
COc1ccc(S(=O)(=O)Nc2ccc3c(c2)C(=O)N([C@H](C)CO)C[C@H](C)[C@H](CN(C)S(=O)(=O)c2ccc(F)cc2)OCCCC[C@@H](C)O3)cc1	u	x	x	-1.0	x
Cc1cc(C)n(C(=O)c2ccc(Cl)c(F)c2F)n1	x	i	22.7	x	-0.6
Cc1cc(C)c2sc(N(CCCN(C)C)C(=O)c3ccc(S(=O)(=O)N(C)Cc4ccccc4)cc3)nc2c1	-52.6	i	11.7	-8.5	-1.9
Oc1ccc2ccccc2c1N=Nc1ccccc1F	41.1	i	17.8	6.8	0.9
SMILES	Statin myotox sup	Rce1 inhib	AI-2 QS modul	PGC1a acetyl inh	HIF act
O=S(=O)(c1ccc(-c2csc(Nc3ccc(Br)cc3)n2)cc1)N1CCCC1	x	i	13.6	x	-0.8
C[C@@H]1CN([C@@H](C)CO)C(=O)c2ccccc2-c2ccccc2CO[C@H]1CN(C)C(=O)Nc1cccc(Cl)c1Cl	x	x	x	-6.0	x
COc1ccc(C2CC(=O)c3cnc(N)nc3C2)c(OC)c1 (configuration not stated)	106.0*	i	24.3	-1.4	-0.3
O=c1cc(-c2c(F)c(F)c(F)c(F)c2F)oc2c(F)c(F)c(F)c(F)c12	x	i	-78.5*	x	-0.5
C[C@H]1CN([C@@H](C)CO)C(=O)Cc2cc(NC(=O)Nc3ccc4c(c3)OCO4)ccc2O[C@@H]1CN(C)Cc1ccc(-c2ccccc2)cc1	76.4*	x	x	3.6	x
O=C(COc1ccccc1)N(Cc1cccc(F)c1)C1CCS(=O)(=O)C1 (configuration not stated)	13.0	i	22.8	x	18.4*
O=C(CCC(=O)c1ccc(Br)cc1)Nc1ccc(F)cc1	-12.1	i	-9.2	x	-1.5
COc1cc(C)c(S(=O)(=O)n2ccc(C)n2)cc1C	112.7*	i	-29.6	-4.3	-12.7
Cc1nc([N+](=O)[O-])c(Br)n1CC(=O)c1ccc(Br)cc1	3.4	i	16.6	64.1*	1.7
Nc1nonc1-n1nnc(C(=O)N/N=C/c2ccccc2)c1CSc1ccc(Cl)cc1	x	+	34.1	x	-0.2
Cc1cccc(N2C(=O)c3cccc4c(N5CCCCC5)c([N+](=O)[O-])cc(c34)C2=O)c1C	x	+	25.1	7.5	-0.4
O=C(c1ccc([N+](=O)[O-])o1)N1CCN(c2nc3ccc(F)cc3s2)CC1	68.0*	i	24.1	-5.4	-1.1
O=C(NC1CCCCC1)c1ccc([N+](=O)[O-])o1	69.4*	x	x	x	-7.0
C[C@H]1CN([C@@H](C)CO)S(=O)(=O)c2ccc(-c3ccccc3)cc2O[C@H]1CN(C)Cc1ccccn1	-12.7	x	x	-9.1	x
O=[N+]([O-])c1ccc(Sc2cccc3cccnc23)c([N+](=O)[O-])c1	73.3*	i	19.2	-34.6	0.1
Cc1cccc(NC(=O)Nc2ccc3c(c2)C(=O)N(C)[C@H]2CC[C@@H](CC(=O)NCc4ccccc4Cl)O[C@H]2CO3)c1	-20.6	x	x	-2.8	x
C[C@@H]1CN([C@H](C)CO)C(=O)Cc2cc(NC(=O)Nc3cccc4ccccc34)ccc2O[C@H]1CN(C)Cc1ccccc1	73.2*	x	x	x	x
COc1ccccc1-n1nnnc1SCC(=O)Nc1ccccc1	2.4	i	9.9	-15.9	0.4
